This passage reports Potency results from PubChem BioAssay (NCATS).

Experiment [1] can be described thus: Quantitative High-Throughput drug screen in 47 multiple myeloma cell lines against the NCATS MIPE library collection: XG1_PLB cell viability assay (AID 1919866). Further: nearly all actives have a fitted effect of over 35% in size. In outline:
(§1)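 ATP-based CellTiter-Glo luminescence after 48 h drug exposure (37 °C, 5% CO2) of 500 myeloma cells per well. DMSO-only wells set 100% viability, media-only wells 0%; MIPE 4.0 library added by pin tool.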

A short description of experiment [2]: Quantitative High-Throughput drug screen in 47 multiple myeloma cell lines against the NCATS MIPE library collection: VP6_DJ cell viability assay (AID 1919867). Further: nearly all actives have a fitted effect of over 40% in size. In outline:
as §1

Experiment [3] can be described thus: Quantitative High-Throughput drug screen in 47 multiple myeloma cell lines against the NCATS MIPE library collection: UTMC2_PLB cell viability assay (AID 1919868). Further: nearly all actives have a fitted effect of over 55% in size. Particulars: CellTiter-Glo ATP luminescence, 48 h; viability (% of DMSO control): at 45.8 µM (top of the series). In outline: as §1
(Cellular ATP, detected with luciferase, serves as a proxy for viable cell number.)

The nature of experiment [4]: Quantitative High-Throughput drug screen in 47 multiple myeloma cell lines against the NCATS MIPE library collection: PE2_PLB cell viability assay (AID 1919869). Further: nearly all actives have a fitted effect of over 35% in size. In outline:
as §1

Experiment [5] can be described thus: Quantitative High-Throughput drug screen in 47 multiple myeloma cell lines against the NCATS MIPE library collection: PCM6_Riken cell viability assay (AID 1919870). Further: nearly all actives have a fitted effect of over 30% in size. Put shortly:
as §1

Experiment [6] in a line: Quantitative High-Throughput drug screen in 47 multiple myeloma cell lines against the NCATS MIPE library collection: RPMI8226_ATCC cell viability assay (AID 1919871). Further: nearly all actives have a fitted effect of over 30% in size. Put shortly:
as §1

Experiment [7] in a line: Quantitative High-Throughput drug screen in 47 multiple myeloma cell lines against the NCATS MIPE library collection: OPM2_DSMZ cell viability assay (AID 1919872). Further: nearly all actives have a fitted effect of over 30% in size. In outline:
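Luminescent ATP measurement with CellTiter-Glo gives viability, scaled between DMSO-only wells (100%) and media-only wells (0%). Cells, 500 per well, faced library compounds for 48 hours at 37C.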

Experiment [8] is described as follows: Quantitative High-Throughput drug screen in 47 multiple myeloma cell lines against the NCATS MIPE library collection: KMS28BM_JCRB cell viability assay (AID 1919874). Further: nearly all actives have a fitted effect of over 35% in size. In outline:
as §1

Experiment [9] in a line: Quantitative High-Throughput drug screen in 47 multiple myeloma cell lines against the NCATS MIPE library collection: KMS11_JCRBsus cell viability assay (AID 1919873). Further: nearly all actives have a fitted effect of over 50% in size. In outline:
as §1

Results filed as inconclusive are left out. Active and inactive are the calls of the source. The call rests on the fitted dose curve; in most records, active means well fitted cell-killing curve with a large enough effect; inconclusive means small, poorly fitted or top-dose-only effect, or effect the other way; inactive means no such curve, though single readings can be large or run the other way. Non-standard residues stand in square brackets, D forms with d. Residues, ends and D or L forms follow the SMILES beside them. *: point of attachment. Nva = CCC[C@H](N)C(=O)O; Cbz = O=C(OCc1ccccc1)*
Potency means the concentration at half of the fitted maximal effect.

For `NC(=NCCCCCCN=C(N)N=C(N)Nc1ccc(Cl)cc1)N=C(N)Nc1ccc(Cl)cc1`, the Potency is 2.64 µM (active) in [1]; 2.35 µM (active) in experiment [2]; 5.26 µM (active) in experiment [3]; 6.62 µM (active) in experiment [4]; 2.64 µM (active) in experiment [5]; 16.6 µM (active) in experiment [6]. Moreover, the results for the Potency in [7] and in experiment [8] were 14.8 µM (active) and 18.7 µM (active), respectively.
For `COc1cc([C@@H]2c3cc4c(cc3[C@@H](O[C@@H]3O[C@@H]5CO[C@@H](c6cccs6)O[C@@H]5[C@H](O)[C@@H]3O)[C@H]3COC(=O)[C@H]23)OCO4)cc(OC)c1O`, the Potency was 0.526 µM (active) in experiment [1]; 0.469 µM (active) in [2]; 0.0526 µM (active) in experiment [3]; 0.166 µM (active) in [4]; 0.662 µM (active) in experiment [5]; 4.18 µM (active) in [7]. The Potency in experiment [9] and in experiment [8] was 1.32 µM (active) each time.
`COC(=O)[C@@H]1[C@H]2C[C@@H]3c4[nH]c5ccccc5c4CCN3C[C@@H]2CC[C@@H]1O`: the Potency entry in experiment [1], in [2], in [3], in [4], in experiment [5] and in experiment [6] was “inactive” throughout. Further, the Potency entry in experiment [9] is “inactive”.
`CC(=O)NCC(=O)N1[C@H]2CC[C@H]1c1cc(Nc3ncc(C(F)(F)F)c(NC4CCC4)n3)ccc12`: the Potency in [1] was 0.332 µM (active); in experiment [2], 0.833 µM (active); in [3] it was 0.118 µM (active); in experiment [4] it was 1.66 µM (active); in [5], 1.87 µM (active); in experiment [6] it was 5.9 µM (active). Also, the Potency in experiment [9] was 0.0662 µM (active).
For `C=CC[C@@H]1C=C(C)C[C@H](C)C[C@H](OC)[C@H]2O[C@@](O)(C(=O)C(=O)N3CCCC[C@H]3C(=O)O[C@H](C(C)=C[C@@H]3CC[C@H](O)[C@H](OC)C3)[C@@H](C)[C@@H](O)CC1=O)[C@@H](C)C[C@@H]2OC`, the Potency in [1] is 2.35 µM (active); in experiment [2], 0.833 µM (active); in experiment [3], 2.96 µM (active); in experiment [4], 2.64 µM (active); in experiment [5], 0.935 µM (active); in [6] it was 2.09 µM (active). Also, in [9], the Potency is 0.833 µM (active).
Turning to `COc1cccc2c1C(=O)c1c(O)c3c(c(O)c1C2=O)C[C@@](O)(C(C)=O)C[C@H]3O[C@H]1C[C@H](N)[C@H](O)[C@H](C)O1`, the Potency is 0.105 µM (active) in [1]; 0.0418 µM (active) in [2]; 0.0118 µM (active) in experiment [3]; 0.0418 µM (active) in [4]; 0.0296 µM (active) in experiment [5]; 0.235 µM (active) in experiment [6]. Moreover, the Potency in [7] was 0.166 µM (active); in experiment [8] it was 0.0296 µM (active).
For `CCc1ccc(C(=O)Nc2cc(CN3CCN(C)CC3)cc(C(F)(F)F)c2)cc1C#Cc1cnc2ccnn2c1`, the Potency in experiment [1] was 4.69 µM (active); in experiment [2] it was 9.35 µM (active); in experiment [3] it was 11.8 µM (active); in experiment [4], 4.69 µM (active); in experiment [5], 3.72 µM (active); in [6], 20.9 µM (active). Further, the values for the Potency in [9] and in [8] were 4.69 µM (active) and 4.18 µM (active), respectively.
`Cn1cnc(=N)c2[nH]cnc21`: the Potency in experiment [1] is 0.166 µM (active); in experiment [2], 0.0662 µM (active); in experiment [3], 0.0935 µM (active); in experiment [4] it was 0.332 µM (active); in [5], 0.235 µM (active); in [6], 0.264 µM (active). Further, the Potency in experiment [7] is 0.235 µM (active); in [8], 0.0469 µM (active).
For `O=C(Nc1cccc(Nc2ncc(Br)c(NCCc3cnc[nH]3)n2)c1)N1CCCC1`, the Potency is 0.372 µM (active) in experiment [1]; 2.64 µM (active) in [2]; 0.662 µM (active) in experiment [3]; 2.96 µM (active) in experiment [4]; 3.32 µM (active) in experiment [5]; 18.7 µM (active) in experiment [6]. Also, the Potency in experiment [7] was 4.18 µM (active); in experiment [8], 18.7 µM (active).
On to `O=c1c(O)c(-c2ccc(O)c(O)c2)oc2cc(O)ccc12`, for which the Potency in [1] was 13.2 µM (active); in experiment [2], 14.8 µM (active); in experiment [3], 13.2 µM (active); in [4], 14.8 µM (active); in experiment [5], 9.35 µM (active); in experiment [7], 23.5 µM (active).
As to `CCC[C@@H](C=O)NC(=O)[C@H](CC(C)C)NC(=O)[C@H](CC(C)C)NC(=O)OCc1ccccc1` (Cbz-Leu-Leu-[Nva]-aldehyde), the Potency in [1] was 0.372 µM (active); in experiment [2], 0.235 µM (active); in experiment [3], 1.48 µM (active); in [4], 0.418 µM (active); in experiment [5] it was 0.469 µM (active); in experiment [6], 1.32 µM (active). In addition, the Potency in [8] was 0.187 µM (active).
In the case of `CCOC(=O)[C@@H](N)Cc1ccc(-c2cc(O[C@H](c3ccc(Cl)cc3-n3ccc(C)n3)C(F)(F)F)nc(N)n2)cc1`, the Potency in [1] is 23.5 µM (active); in experiment [2] it was 26.4 µM (active); in [3] it was 20.9 µM (active); in experiment [4] it was 23.5 µM (active); in experiment [5] it was 18.7 µM (active); in experiment [6], 20.9 µM (active). The Potency in [7] and in experiment [8] was 18.7 µM (active) each time.
Take `CC(=O)C1=C(O)C=C2Oc3c(C(C)=O)c(O)c(C)c(O)c3C2(C)C1=O` (configuration not stated): the Potency entry in experiment [1], in [2], in [3], in experiment [4], in experiment [5] and in experiment [6] was “inactive” in each case. Besides, the Potency result in experiment [9] and in [8] was “inactive” in each case.
As to `COc1cc(C=CC(=O)CC(=O)C=Cc2ccc(O)c(OC)c2)ccc1O`, the Potency in experiment [1] was 6.79 µM (active); in experiment [2] it was 9.59 µM (active); in experiment [3], 21.5 µM (active); in [4] it was 4.81 µM (active); in [5], 9.59 µM (active); in experiment [6], 30.3 µM (active). Moreover, the results for the Potency in experiment [7], in experiment [9] and in experiment [8] were 21.5 µM (active), 8.55 µM (active) and 10.8 µM (active), respectively.
